Screens deposited in PubChem BioAssay by Center for Chemical Genomics, University of Michigan.
Many of the other results were omitted from the sample, so hits are more common in it than they were.
Dicer inh – blocks human Dicer maturation of pre-miR-21; cat-ELCCA pre-miR-21 Dicer processing, chemiluminescence; active compounds read high; z-score at 25 µM; Q9UPY3; 47,000 tested, 6% active; in the data active = z-score above about 3, passing the limit was not always enough;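 note: plate controls were vehicle for no effect and no enzyme for full effect; higher signal means more uncleaved substrate so more Dicer inhibition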
Active calls of the source: *.

What do the screens show for `COc1ccccc1C1Nc2ccc(C)cc2-c2cc(C)nn21` (centres undefined)?
Dicer inh: 3.5*

What do the screens show for `Cc1cc(C)c2oc(-c3cccc(N)c3)nc2c1`?
Dicer inh: 1.9

What do the screens show for `CC(=O)NOC(=O)c1c(-c2c(Cl)cccc2Cl)noc1C`?
Dicer inh: 0.86

What do the screens show for `CCCOc1cc(C)c(S(=O)(=O)n2cnc3ccccc32)cc1C`?
Dicer inh: 9.1

What do the screens show for `Cc1ccc(S(=O)(=O)Nc2ccc3[nH]cc(Cl)c3c2)cc1`?
Dicer inh: 3.1*

How did Cc1ccc(-c2cc(C(F)(F)F)c(C#N)c(SCC(=O)O)n2)cc1 do in these assays?
Dicer inh: -0.53

How did O=C1CCS(=O)(=O)c2ccc(Cl)cc21 do in these assays?
Dicer inh: 0.59

How did O=C(/C=C/C(=O)c1ccc(F)cc1)c1ccc(F)cc1 do in these assays?
Dicer inh: 1.5

What do the screens show for `Cc1c(C)c(C)c(S(=O)(=O)Nc2cc(Cl)cc(Cl)c2)c(C)c1C`?
Dicer inh: 0.7

Results for COc1ccc(C2NN=C(c3ccccc3OCc3ccccc3)C2O)cc1 (centres undefined) ?
Dicer inh: -0.96

Results for Cc1ccc(S(=O)(=O)NC(=O)Nc2cc(C)on2)cc1 ?
Dicer inh: -0.09

What do the screens show for `CCOC(=O)Cc1cc(=O)n2[nH]c(C)nc2n1`?
Dicer inh: 1.6
